Screens (PubChem)
NPC1 promoter act: activators of NPC1 promoter; Huh7 NPC1 promoter luciferase reporter, 24 h; Potency, µM (doses to about 9.22 µM), for the others: at the top dose activation, usual class: activators; 320,000 tested, 2.4% active; note: % of control where 0% means no effect; nearly all actives have a fitted effect of over 60% in size
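Luminescence read-out of NPC1 promoter-driven luciferase in stably transfected Huh7 cells; compounds delivered in DMSO and left 24 h at 37C, 5% CO2, qHTS titration format.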
SMN2 splice up: increases expression of the SMN2 splice variant | HEK293 SMN2-luciferase splicing reporter, luminescence, 30-36 h | Potency, µM (series often up to 46.1 µM), without a hit: at the highest dose activity change, positive = activation, most hits filed as activators | 210,000 tested, 2.8% active; note: % of control where 0% means no effect; nearly all actives have a fitted effect of over 55% in size
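HEK293 cells carry an SMN2 […]–luciferase reporter in which exon 7 inclusion puts luciferase in frame. Cells were plated 10-12 h before compound addition, then incubated 30-36 h at 37C. ONE-Glo luminescence was read; sodium butyrate at 4.5 mM final served as control.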
ELG1 genotox: genotoxicity induction in ELG1-luciferase HEK293T cells | AID 504466 | Potency, µM (top dose mostly 46 µM), without a hit: at the top dose activity change, positive = activation, usual class: activators | HEK293T ELG1-luciferase reporter, luminescence, 16 h | 330,000 tested, 1.3% active; note: % of control where 0% means no effect; nearly all actives have a fitted effect of over 60% in size
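Cells (2,000/well) expressing the ELG1-luciferase fusion are dosed by pin tool and kept 16 hr at 37 °C, 5% CO2. Signal comes from ONE-Glo luciferase reagent after 30 min at room temperature.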
FLuc modulator: inhibits or activates purified firefly luciferase, miR-21 counter-screen | purified FLuc, Km substrates, luminescence inhibition | Potency, µM (series often up to 57.5 µM), for inactives: at the top dose activity change, negative = inhibition, hits mostly inhibitors | 360,000 tested, 6.9% active | AID 588342;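 note: plate controls were vehicle for no effect and reference inhibitor for full effect; nearly all actives have a fitted effect of over 55% in size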
Target sequence (P08659 whole entry, looked up): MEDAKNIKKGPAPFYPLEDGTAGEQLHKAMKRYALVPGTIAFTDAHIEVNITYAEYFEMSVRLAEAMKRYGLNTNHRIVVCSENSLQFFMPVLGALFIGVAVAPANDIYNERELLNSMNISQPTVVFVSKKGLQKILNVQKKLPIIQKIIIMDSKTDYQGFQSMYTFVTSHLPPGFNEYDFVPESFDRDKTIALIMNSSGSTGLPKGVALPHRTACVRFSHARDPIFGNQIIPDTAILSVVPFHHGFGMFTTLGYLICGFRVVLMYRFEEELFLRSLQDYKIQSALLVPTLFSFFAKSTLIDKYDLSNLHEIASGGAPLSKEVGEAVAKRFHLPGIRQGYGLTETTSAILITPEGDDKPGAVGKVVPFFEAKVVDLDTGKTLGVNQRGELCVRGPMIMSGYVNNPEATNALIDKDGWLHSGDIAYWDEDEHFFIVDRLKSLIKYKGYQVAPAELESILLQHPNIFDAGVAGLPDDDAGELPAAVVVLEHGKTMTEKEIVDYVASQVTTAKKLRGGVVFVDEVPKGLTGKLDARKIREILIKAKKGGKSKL
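Purified P. pyralis luciferase, 10 nM final, with Km-level 10 uM D-luciferin and 10 uM ATP in 50 mM Tris acetate pH 7.5, 10 mM Mg acetate, 0.01% Tween-20, 0.05% BSA; 6-point qHTS titration about 60 µM downward; luminescence read.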
Rab9 promoter act: Rab9 promoter activation | Huh7 Rab9 promoter-luciferase reporter, luminescence, 24 h | Potency, µM (highest dose often 9.22 µM), inactives show at the top dose activation, negative = inhibition, actives largely listed as activators | 320,000 tested, 2.8% active | AID 485297; note: % of control where 0% means no effect; nearly all actives have a fitted effect of over 60% in size
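Luminescence read-out: Huh7 cells stably expressing Rab9-luciferase, treated 24 h with compound at 37 °C, then lysed with luciferase reagent for 10 min at ambient before reading.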
ELG1 DNA repair: ELG1-dependent DNA repair inhibition; HEK293T ELG1-luciferase reporter, luminescence, 16 h; DNA damage induced by 5-fluorouridine; Potency, µM (titrated, usually from 46.1 µM), for inactives: at the highest dose activity change, negative = inhibition, most hits filed as inhibitors; 330,000 tested, 2.3% active; note: % is set by controls: 0 for no effect and ±100 for the full control effect; nearly all actives have a fitted effect of over 55% in size
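Reporter activity after DNA damage by 5-fluorouridine is monitored. Compound-treated cells incubate 16 hr at 37 °C, then ONE-Glo is added for 30 min before luminescence reading.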
Active calls of the source: *; u = inconclusive; x = no result given; [ ] = dose if it differs, or a comment. Most compounds without a hit are left out; they make up all but 9.2% or so of the library. Calls come from the whole dose curve; as a rule, active = well fitted curve in the direction sought with a large enough effect; inconclusive = small, poorly fitted or top-dose-only effect, or another doubt; inactive = no such curve, though single readings can be large; an effect the other way counts as inactive or inconclusive. Potency is the fitted concentration of half-maximal effect.

SMILES	NPC1 promoter act	SMN2 splice up	ELG1 genotox	FLuc modulator	Rab9 promoter act	ELG1 DNA repair
O=C(CN1C(=O)S/C(=C\c2ccccc2)C1=O)Nc1cc([N+](=O)[O-])ccc1O	3.2%	x	-0.7%	13.5µM*	10.6%	-2.8%
O=C(NNC1=NS(=O)(=O)c2ccccc21)c1cccc([N+](=O)[O-])c1	13.8%	x	1.5%	12µM*	2.6%	9.9%
Cc1cc2c(cc1S(=O)(=O)NCc1ccc(F)cc1)OCC(=O)N2	x	x	x	4.6%	x	x
O=C(Nc1ccccc1N1CCOCC1)C1=NN(c2c(F)c(F)cc(F)c2F)C(=O)CC1	0.2%	x	0.3%	4.1%	-5.5%	u
CCOC(=O)c1ccccc1NC(=O)c1cc2c(=O)oc3ccc(C)cc3c2s1	x	3.8%	x	0.1%	x	x
CCOC(=O)c1ccc(N2Cc3ccccc3C2=N)cc1	14.6%	0.0%	u	u	29.7%	u
Cc1cccc(-n2ncc3c(NC(C)C)ncnc32)c1	3.16µM*	3.55µM*	2.59µM*	2.39µM*	0.891µM*	u
COc1ccc2c(c1)c(/C=N/Nc1nc3ccccc3[nH]1)c(C)n2C	5.7%	x	4.4%	9.53µM*	0.5%	u
COc1cccc(NC(=O)Nc2cccc(C(=O)O)c2)c1	u	x	-10.2%	0.169µM*	u	u
COC(=O)c1ccccc1NC(=O)Cn1c(=O)n(CCCC(=O)NCc2ccccc2OC)c(=O)c2ccccc21	x	3.2%	x	2.4%	x	x
COc1ccc(C2CC(C)(c3ccc(OC)cc3OC)Nc3ccccc3N2)c(OC)c1 (configuration not stated)	2.82µM*	x	8.2µM*	7.57µM*	1.12µM*	u
CN(C)/C=C/c1oc2ccc(O)cc2c1[N+](=O)[O-]	25.6%	19.8%	u	u	3.16µM*	u
Cc1ccc(C2=CC(c3cccs3)n3nnnc3N2)cc1 (configuration not stated)	5.01µM*	14.9%	3.1%	-26.1%	u	u
COc1cccc2sc(NC(=O)c3ccc(Br)s3)nc12	u	-6.8%	u	2.39µM*	u	u
CC1CCCC(C)N1/N=C/c1ccccc1Br (configuration not stated)	-6.1%	x	-2.5%	-1.3%	-0.7%[1.84 µM]	-1.4%
O=C(Nc1ccc(N2CCOCC2)c(Cl)c1)c1cccnc1	25.6%	u	20.6µM*	u	25.0%	24.6%
Cc1ccc(COC(=O)CCCN=C2NS(=O)(=O)c3ccccc32)cc1	7.0%	x	u	-1.7%	0.2%	-5.8%
COc1ccc(C(=O)Oc2cc(C)[nH]c(=O)c2[N+](=O)[O-])c(OC)c1	-2.8%	x	4.5%	-6.7%	-11.0%	-0.5%
Cc1ccc(C(C)C)c(OCCCn2c(=O)oc3ccccc32)c1	x	-0.6%	x	-11.3%	x	x
Nc1cc(S(=O)(=O)Nc2ccc(Cl)cc2)ccc1N1CCOCC1	-6.4%	x	1.7%	u	-16.4%	14.6µM*
CCOc1ccc(C(=O)Nc2cccc3cccnc23)cc1	3.3%	x	11.8%	u	0.2%	25.7%
Cc1ccc(C(=O)Nc2cccc(-c3cn4ccccc4n3)c2)cc1	23.6%	x	1.2%	6.01µM*	u	u
Nc1nc(Br)c2c(F)cccc2c1-c1ccccc1	-2.9%	-1.1%	0.0%	-12.0%	-2.2%	13.8%
O=C(Nn1c(C2CC2)nc2ccccc2c1=O)c1ccco1	-2.2%	4.3%	-3.2%	1.2%	-3.1%	-4.5%
CCOC(=O)CSc1nc2ccsc2c(=O)[nH]1	0.8%	x	2.5%	-11.1%	1.6%	9.9%
